Reference: PubChem BioAssay (NCI)
Several values for one entry are separate records, joined by “and”; a condition that tells them apart may be missing. Identical values can stand only once. Compounds without any hit were thinned out: in the full panel of roughly 83,000, 20% have a hit.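 Single-dose data. Exposure time 48 hours. Values below 10 considered active.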 Values without a mark were called inactive. Activity calls are given as the source filed them.

What follows are compounds tested on MDA-MB-468 breast (assay: NCI-60 one-dose screen, 48 h (100 = growth as untreated, 0 = no growth, -100 = all killed)). Details: 10 µM unless noted.

SMILES | growth
CN(C)Cc1ccccn1 | 105%
COc1ccc2c(c1)C/C(=C\c1cc(-c3cc(OC)c(OC)c(OC)c3)n[nH]1)C2=O | 68.8%
O=C(N/N=C/c1ccc(Cl)cc1)c1ccc(NC(=O)c2ccccn2)cc1 | 78.2%
Nc1nc(Cl)cc(=O)n1Cc1ccccc1 | 97.3%
CSC1=NC(=Nc2c(C)cccc2C)C2(CCC(C(C)(C)C)CC2)N1c1ccc(Cl)cc1 (stereo unspecified) | 38.3%
O=C(CCNCc1ccccc1)c1ccccc1 | 98.2%
O=C1/C=C/[C@@H](O)[C@@H]2C[C@@H](O)C[C@H]2/C=C/CCC[C@H](CCO)O1 | -54.5% (active)
Nc1c(C(=O)Nc2ccccc2F)sc2nc3c(cc12)CCCC3 | 26.4%
O=C(O)c1cc(=O)[nH]c(=O)[nH]1 | 97.9% and 80.6%
CC(=O)Nc1ccc(S(=O)(=O)NC2CCCCC2)cc1 | 93.9%
O=[N+]([O-])c1cc(Br)cc2c1[nH]c1ccc(Br)cc12 | 70.3%
O=C(/C=C/c1ccccn1)c1ccccc1 | 21.3%
COC(=O)CCc1c(/C=C2\N=C(c3ccc[nH]3)C=C2OC)[nH]c(C)c1C(=O)OCc1ccccc1 | 28.5%
COc1ccc(C2=Nc3c(N)ncnc3NC(c3cccc(Nc4ccnc5cc(C(F)(F)F)ccc45)c3)C2)cc1 (stereo unspecified) | 46.9%
Cc1c(Cl)cccc1NC(=O)c1sc2nc3c(cc2c1N)CCCCC3 | 22.4%
CC(NC(=O)CCl)c1ccccc1 (stereo unspecified) | 89%
